Source: PubChem BioAssay
This is one part of the list. Values without a mark were called inactive. The source made the active and inactive calls.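 Rule for the calls, unless noted: active = mean inhibition above about 50% in the one-dose retest (limit read from the data); inactive = the rest.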

Key:
[1] = molecular target: Sentrin-specific protease 8 (Homo sapiens) (UniProt Q96LD8); assay: SENP8 protease inhibitors, retest, confirmation, biochemical, luminescence, single concentration (AID 488912;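 active = mean inhibition across replicates above about 50%, limit read from the data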); settings: Recombinant SENP8, Z-RLRGG-aminoluciferin luminescence, 60 min; at 12.5 µM; stronger effect = higher value
[2] = molecular target: Sentrin-specific protease 6 (Homo sapiens) (UniProt Q9GZR1); assay: SENP6 protease inhibitors, confirmation, biochemical, luminescence, single concentration (AID 488915); settings: recombinant SENP6, Z-RLRGG-aminoluciferin luminescence; at 12.5 µM; stronger effect = higher value
[3] = molecular target: Sentrin-specific protease 7 (Homo sapiens) (UniProt Q9BQF6); assay: SENP7 protease inhibitors, retest, confirmation, biochemical, luminescence, single concentration (AID 488917); settings: recombinant SENP7, Z-RLRGG-aminoluciferin luminescence, 40 min; at 12.5 µM; stronger effect = higher value
Caspase-3 (Homo sapiens) = Caspase-3 (Homo sapiens) (UniProt P42574); assay: caspase-3 protease inhibitors, confirmation, selectivity assay for SENP inhibitor project, biochemical, single concentration (AID 488918;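 active = mean inhibition above about 50%, limit read from the data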;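 note: plate controls were enzyme with DMSO for no effect and wells without caspase-3 for full effect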); settings: purified caspase-3, Z-DEVD-aminoluciferin luminescence, 60 min; at 12.5 µM; stronger effect = higher value
[4] = luciferase luminescence interference by compounds, confirmation, artefact control for SENP inhibitor project, biochemical, single concentration, SENP8 reaction pre-completed (AID 488919;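 active = mean inhibition above about 50% when retested at one dose, limit read from the data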;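 note: plate controls were DMSO wells with completed reaction for no effect and substrate without enzyme for full effect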); settings: Pre-incubated SENP8/Z-RLRGG-aminoluciferin, at 12.5 µM, stronger effect = higher value

Chain of Sentrin-specific protease 8 (Homo sapiens) (Q96LD8 whole entry, looked up): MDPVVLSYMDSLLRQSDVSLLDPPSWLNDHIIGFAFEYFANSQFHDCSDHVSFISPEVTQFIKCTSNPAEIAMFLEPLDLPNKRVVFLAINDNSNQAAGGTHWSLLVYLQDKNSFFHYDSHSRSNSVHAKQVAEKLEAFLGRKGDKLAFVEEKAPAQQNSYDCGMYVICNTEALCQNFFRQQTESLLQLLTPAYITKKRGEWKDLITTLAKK
Chain of Sentrin-specific protease 6 (Homo sapiens) (Q9GZR1 628-1112 limits assumed): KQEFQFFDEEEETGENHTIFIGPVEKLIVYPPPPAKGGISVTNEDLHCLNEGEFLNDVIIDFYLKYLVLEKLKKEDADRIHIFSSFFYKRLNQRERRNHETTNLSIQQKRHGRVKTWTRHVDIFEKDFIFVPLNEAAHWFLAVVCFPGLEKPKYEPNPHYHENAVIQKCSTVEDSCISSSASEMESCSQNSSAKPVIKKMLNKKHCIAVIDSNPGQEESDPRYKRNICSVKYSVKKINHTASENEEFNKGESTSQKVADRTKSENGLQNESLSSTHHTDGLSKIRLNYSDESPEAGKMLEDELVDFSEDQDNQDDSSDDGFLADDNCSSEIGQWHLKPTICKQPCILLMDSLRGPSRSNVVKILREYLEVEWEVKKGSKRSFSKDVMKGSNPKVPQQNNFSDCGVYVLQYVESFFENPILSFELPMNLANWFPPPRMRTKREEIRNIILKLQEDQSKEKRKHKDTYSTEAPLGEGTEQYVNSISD
Chain of Caspase-3 (Homo sapiens) (P42574 28-227 limits assumed): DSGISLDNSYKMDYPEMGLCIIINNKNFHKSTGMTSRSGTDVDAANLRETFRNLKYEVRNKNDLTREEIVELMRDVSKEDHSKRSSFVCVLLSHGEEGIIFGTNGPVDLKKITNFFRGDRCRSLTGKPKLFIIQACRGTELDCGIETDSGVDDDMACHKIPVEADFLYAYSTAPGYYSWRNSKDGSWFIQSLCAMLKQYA
Chain of Sentrin-specific protease 7 (Homo sapiens) (Q9BQF6 706-1050 limits assumed): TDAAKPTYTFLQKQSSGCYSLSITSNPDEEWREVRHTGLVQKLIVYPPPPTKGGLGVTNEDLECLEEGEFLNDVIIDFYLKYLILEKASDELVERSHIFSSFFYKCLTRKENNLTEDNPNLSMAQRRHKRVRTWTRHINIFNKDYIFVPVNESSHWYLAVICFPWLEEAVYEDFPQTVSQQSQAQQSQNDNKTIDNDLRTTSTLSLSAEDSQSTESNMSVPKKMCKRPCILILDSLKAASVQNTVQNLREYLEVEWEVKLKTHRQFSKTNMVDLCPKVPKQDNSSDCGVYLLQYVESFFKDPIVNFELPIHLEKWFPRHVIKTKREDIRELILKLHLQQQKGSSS

Compound	inhibition [1]	inhibition [2]	inhibition [3]	inhibition (Caspase-3 (Homo sapiens))	inhibition [4]
CCOC(=O)c1cccc(NC(=O)c2ccc(F)cc2F)c1	54% (active)	48.2%	75.9% (active)	67.9% (active)	59.7% (active)
Cc1cccc(/C=N/NC(=O)CNc2cccc3ccccc23)n1	13.1%	12.9%	3.9%	-0.3%	1.6%
O=C(Nc1ccc(C(=O)O)c(O)c1)c1ccccc1	73% (active)	73.7% (active)	94.9% (active)	93.7% (active)	82.8% (active)
O=C(Nc1ccccc1)c1ccc(NC(=O)c2cccs2)cc1	-8.2%	-4.8%	0.7%	38.2%	-1.7%
O=C1/C(=C/c2cccs2)CCc2ccccc21	98.3% (active)	99.1% (active)	101% (active)	95.8% (active)	97.6% (active)
C/C(=N\Nc1nc2ccccc2[nH]1)c1cccs1	49.6%	49.2%	81.2% (active)	63.1% (active)	61.7% (active)
CCOc1ccc2nc(C(=O)N3CCCC(C)C3)sc2c1 (stereo not given)	59.3% (active)	68.3% (active)	86.3% (active)	62.5% (active)	66.4% (active)
O=C(Nc1nc2ccc([N+](=O)[O-])cc2s1)c1ccncc1	16%	17.5%	15.1%	7.6%	15.8%
Clc1ccc(Nc2ccc3ccccc3n2)cc1	87.7% (active)	88.2% (active)	97.8% (active)	48.8%	71.2% (active)
